Bioassay records deposited in PubChem by several laboratories.
A selection: hits, their analogues and other compounds. The true share with any hit is near 4.7%.
tim10-1 inh: growth inhibitors of tim10-1 mutant yeast. S. cerevisiae tim10-1 ts strain growth, BacTiter-Glo, 24 h. inhibition, % at 20 µM. 330,000 compounds, 2.2% hits;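 active = inhibition of at least 40%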;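 also: mutant grown at 25 °C; 0% = DMSO wells with yeast and 100% = wells holding no yeast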
TIM10 inh: inhibits growth of TIM10 yeast strain. S. cerevisiae TIM10 strain growth, BacTiter-Glo luminescence, 24 h. inhibition, % at 10 µM. 330,000 compounds, 1.4% hits;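 active = inhibition of 40% or more at the single tested concentration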;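 also: wild-type TIM10 isogenic control strain grown at permissive 25 °C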
SKKanGAS inh: inhibitors of SKKanGAS S. pyogenes growth in kanamycin (SK-promoter or general growth effect); BacTiter-Glo, 6 h; 300,000 compounds, 1.3% hits; inhibition, % at 7.5 µM;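 active = mean replicate score, as percent of positive control median, at least 50; inconclusive = mean below 50 but one replicate at or above 50; inactive = mean and every replicate below 50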;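 also: strain carries kanamycin resistance gene driven by streptokinase promoter and grows in 40 µg/ml kanamycin; loss of luminescence reflects streptokinase promoter inhibition or plain growth inhibition; 0% = median of DMSO wells and 100% = positive control at its reference dose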
Calb FLC: C. albicans growth modulation with fluconazole. C. albicans CaCi-2 (fluconazole-resistant clinical isolate) + fluconazole, Alamar Blue growth, 48 h. growth inhibition, % (test concentration not listed). AID 1979. 300,000 compounds, 0.57% hits;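 active = growth inhibition above about 58% in most replicates, limit read from the data, passing the limit was not always enough; inconclusive = exactly half the replicates above a set limit; inactive = most replicates below a set limit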;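 also: all wells also contain fluconazole at 8 µg/ml as a sub-toxic cotreatment; 0% = median of DMSO wells and 100% = median of geldanamycin control wells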
PfHsp90 yeast 2: inhibits growth of yeast expressing Plasmodium falciparum Hsp90. S. cerevisiae expressing PfHsp90, BacTiter-Glo ATP, 48 h; yeast lacking PDR1 and PDR3 efflux regulators. 310,000 compounds, 0.32% hits. inhibition, % at 9.4 µM. AID 504621;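 active = every replicate shows inhibition above about 80%, whatever the replicate mean, limit read from the data; inconclusive = mean inhibition reaches the set limit but some replicate falls short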;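 also: 0% = DMSO neutral controls and 100% = 20 µM radicicol positive controls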
tim23-1 inh: inhibits growth of tim23-1 mutant yeast | inhibition, % at 20 µM | 330,000 compounds, 1.3% hits | S. cerevisiae tim23-1 growth, BacTiter-Glo luminescence, 24 h;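 active = growth inhibition of the mutant yeast at or above 50%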;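 also: temperature-sensitive mutant grown at 25 °C; plate controls were DMSO-treated mutant yeast for no effect and medium wells lacking yeast for full effect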
tim10-1 conf: confirmation of tim10-1 mutant yeast growth inhibitors; shares compounds with tim10-1 inh; S. cerevisiae tim10-1 ts strain growth, BacTiter-Glo, 24 h; inhibition, % at 20 µM; 7,400 compounds, 56% hits;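 active = inhibition of yeast growth at or above a set limit in either of two repeat tests at 20 µM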;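 also: tim10-1 mutant grown at permissive 25 °C to find synthetic lethal compounds; 0% = DMSO yeast wells and 100% = medium wells without yeast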
TIM10 conf: TIM10 yeast growth inhibition, confirmed. inhibition, % at 10 µM. shares compounds with TIM10 inh. AID 463215. 4,600 compounds, 63% hits. S. cerevisiae tim10 strain growth, BacTiter-Glo luminescence, 24 h;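 active = inhibition of yeast growth at or above a set limit in either of two replicates at 10 µM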;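 also: this counterscreen used the strain with wild-type TIM10; 0% = yeast with DMSO and 100% = medium wells lacking yeast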
An asterisk follows results filed as active; ? = inconclusive; . = no result shown; ! = a repeat was not active.

SMILES	tim10-1 inh	TIM10 inh	SKKanGAS inh	Calb FLC	PfHsp90 yeast 2	tim23-1 inh	tim10-1 conf	TIM10 conf
Cc1ccc(-c2nn(-c3ccccc3)cc2C=O)o1	63.2*	71.7*	-2.5	-1.6	14.6	-40.1	64.5*	70.1*
Nc1cc(N)nc(SCC(=O)NC2CCCCCCC2)n1	3.4	-4.0	.	.	-1.7	-1.1	.	.
CN(CC(=O)Nc1ccc(Cl)c(Cl)c1)C(=O)C12CC3CC(CC(C3)C1)C2	44.9*	59.7*	8.5	0.5	29.6	19.8	19.0	53.3*
C=CCn1cc(C(=O)NCCCN(CC)CC)c(=O)c2cc(S(=O)(=O)N3CCC(C)CC3)ccc21	6.3	2.2	-1.8	-6.2	-3.9	-1.3	.	.
O=C(N/C(=C\c1cn(-c2ccccc2)nc1-c1ccccc1)C(=O)N1CCOCC1)c1ccccc1	14.8	-16.8	9.2	-3.8	.	-14.8	.	.
O=C(Oc1ccc(F)cc1C(=O)/C=C/c1cccs1)c1cccc([N+](=O)[O-])c1	50.8*	49.9*	3.8	0.8	-16.5	20.8	39.5*	1.0
CCOC(=O)C(C(=O)OCC)C(Nc1ccc(Br)cc1)c1ccccc1 (stereo not given)	51.2*	50.7*	-3.3	3.7	11.8	44.8	39.2*	52.0*
Cc1oc(=O)c(NC(=O)c2cccc(Cl)c2)cc1C(=O)c1ccccc1	62.5*	51.2*	-4.7	14.3	.	47.6	61.5*	43.4*
O=C(Nc1nnc(SCC(=O)N2CCCC2)s1)C1CC(=O)N(c2ccc(F)cc2)C1 (stereo not given)	1.2	-4.2	5.1	0.7	-16.0	-7.7	.	.
O=[N+]([O-])c1ccc(S(=O)(=O)c2ccccc2)nc1	63.6*	60.1*	-0.6	-9.8	9.3	46.7	57.8*	52.1*
COc1ccc2nc3oc(C(=O)NC4CCN(Cc5ccccc5)CC4)cc3cc2c1	51.6*	74.3*	.	.	6.1	34.0	50.0*	43.8*
COc1ccc(C2CC2/C(=N/OC(=O)c2cccs2)c2ccccc2)cc1 (stereo not given)	63.2*	63.4*	-10.0	-6.0	-13.8	45.4	59.0*	63.9*
O=C(/C=C/c1cccc(Cl)c1)Nn1c(-c2cccs2)nc2ccccc2c1=O	45.2*	42.7*	15.0	26.1	13.6	35.5	36.2*	24.9
Cc1ncc([N+](=O)[O-])n1S(=O)(=O)c1ccc2c(c1)OCCO2	.	.	.	.	-11.3	.	.	.
COc1cccc(OCCc2c(C)n[nH]c2C)c1	14.0	10.1	6.4	2.8	-5.2	10.3	.	.
CCOC(=O)c1cnc2ccc(C(=O)OC)cc2c1Nc1ccc2c(c1)OCCO2	1.9	24.6	3.0	13.8	-48.0	18.2	.	.
O=C(c1ccco1)N1CCN(c2ncnc3scc(-c4ccccc4)c23)CC1	47.4*	44.3*	5.3	1.5	13.0	28.0	42.4*	-3.2
COc1cccc(C=Nc2cc(C(C)C)c(O)cc2C)c1O	.	.	.	.	3.7	.	.	.
N#CC(C#N)=C1NC2(CCCCC2)Cc2ccccc21	20.0	23.7	-6.5	7.3	-23.6	12.5	.	.
N#CC1(Nc2cccc(Cl)c2)CCCC1	.	.	.	.	-5.5	.	.	.
N#Cc1sc2nc(C3CC3)cc(-c3ccc(Cl)cc3)c2c1N	43.5*	43.7*	8.6	?	-8.9	40.3	35.8*	-6.3
COc1cc(OC)cc(-c2c(-c3cccs3)c3cc(-c4ccc(CN5CCOCC5)cc4)ccc3n2C)c1	8.8	15.9	.	.	-8.7	11.9	.	.
C=C[C@]1(C)C[C@@H](OC(=O)CSCCN(CC)CC)[C@]2(C)C(C)CC[C@]3(CCC(=O)[C@H]32)[C@@H](C)[C@@H]1O (stereo not given in full)	45.8*	42.1*!	103.5*	-19.8	21.5	33.7	40.2*!	37.7*
COc1ccc(S(=O)(=O)N2CCCC2CNC(=O)C(=O)NCc2ccccc2Cl)cc1 (stereo not given)	17.2	6.6	-11.6	-13.4	4.2	16.0	.	.
CC(C)Cn1c2c(c(O)c(C(=O)Nc3nccs3)c1=O)CCCC2	42.7*	55.4*	34.6	0.5	-47.6	43.0	38.9*	20.4
SMILES	tim10-1 inh	TIM10 inh	SKKanGAS inh	Calb FLC	PfHsp90 yeast 2	tim23-1 inh	tim10-1 conf	TIM10 conf
CCC/C(=C1/c2ccccc2C(=O)N1c1ccccc1)c1ccc2[nH]ccc2c1	9.8	12.8	.	.	22.2	5.9	.	.
Cc1[nH][nH]c(=O)c1C(c1c(C)[nH][nH]c1=O)c1cn(Cc2ccc(F)cc2)c2ccccc12	.	.	.	.	-15.4	.	.	.
N#C/C(=C\c1cccn1-c1ccccc1)C(=O)NC1CCCCC1	34.4	30.4	-1.1	3.4	12.3	38.4	.	.
CCCC(=O)Nc1ccc(-c2nc3cc(C)ccc3o2)cc1	43.5*	54.9*	-7.4	61.0	9.0	47.9	32.2*	51.7*
Cc1nn(C)c(C(=O)Nc2ccc(S(=O)(=O)NC34CC5CC(CC(C5)C3)C4)cc2)c1Br	53.9*	57.8*	53.2*	0.9	?	41.1	44.5*	21.1
COC(=O)c1cc(NC(=S)Nc2cc(Cl)cc(Cl)c2)cc(C(=O)OC)c1	49.3*	50.5*	23.4	-50.1	-13.9	37.9	32.6*	24.1
CCOc1ccc(S(=O)(=O)N2CCN(C(=O)CCOc3ccccc3C)CC2)cc1	31.6	16.3	19.6	-3.8	8.0	27.9	.	.
COc1ccc(C(=O)Nc2cc(C(=O)c3ccccc3)c(C)oc2=O)cc1	66.0*	60.2*	-2.9	-1.1	117.1*	44.7	70.2*	43.0*
O=C(NC(=S)Nc1ccccc1N1CCCCC1)c1ccccc1	47.9*	59.9*	15.6	0.0	-10.8	49.0	44.5*	47.0*
O=C(/C=C/c1ccccc1)Nc1scc(-c2ccccc2)c1C(=O)O	.	.	15.1	-31.3	24.6	.	.	.
CCOc1ccc(-c2nnc(N(CC)C(=O)C3CCC3)s2)cc1	42.8*	43.3*	7.6	16.1	-42.1	40.3	31.0*	35.1*
COC(=O)c1ccc(OCC(O)CNCC(c2ccc(OC)cc2)N(C)C)c(OC)c1 (stereo not given)	-17.5	-0.9	-1.0	-8.7	-1.6	8.5	.	.
Cc1cc(C)nc(-n2nc(C)cc2NC(=O)c2cccc(S(=O)(=O)N(C)C)c2)n1	5.0	-6.7	8.5	4.0	.	-1.6	.	.
CCC(=NCc1ccco1)c1c(C(F)(F)F)[nH]n(-c2nc3ccccc3s2)c1=O	64.6*	44.2*	12.2	12.4	16.9	18.5	62.5*	41.0*
O=C(c1cccs1)N1CCN=C1SCc1cccnc1	24.8	-7.5	-1.1	0.8	8.4	12.7	.	.
Cc1ccc(O)c(-c2cc(C(F)(F)C(F)F)[nH]n2)c1	23.9	33.1	-12.9	-52.1	0.4	28.1	.	.
CC(C)c1ccc(/C=C/C(=O)n2nnc3ccccc32)cc1	55.3*	49.7*	1.8	-5.1	-30.5	31.4	51.5*	47.5*
CCCOc1ccc(CN(CCC#N)C(=S)NC(=O)c2ccccc2)cc1	47.7*	42.9*	43.9	-2.3	-84.8	42.2	34.8*	-13.8
